# Most compounds without a hit are left out; they make up all but 1.6% or so of the library.
# KCNQ2 inh: rat KCNQ2 potassium channel inhibitors, primary screen, cell-based, CHO-K1, FluxOR thallium flux, B-score; AID 2156, 2009; 20 min; stronger effect = lower value; 310,000 tested, 1.1% active; B-score at 10 µM; Potassium voltage-gated channel subfamily KQT member 2 (Rattus norvegicus), O88943;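 active = fluorescence ratio B-score at most minus 3 library SDs, with starting brightness B-score within 2 library SDs, cut at about -5.5 in these data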
# Target sequence (O88943 whole entry, looked up): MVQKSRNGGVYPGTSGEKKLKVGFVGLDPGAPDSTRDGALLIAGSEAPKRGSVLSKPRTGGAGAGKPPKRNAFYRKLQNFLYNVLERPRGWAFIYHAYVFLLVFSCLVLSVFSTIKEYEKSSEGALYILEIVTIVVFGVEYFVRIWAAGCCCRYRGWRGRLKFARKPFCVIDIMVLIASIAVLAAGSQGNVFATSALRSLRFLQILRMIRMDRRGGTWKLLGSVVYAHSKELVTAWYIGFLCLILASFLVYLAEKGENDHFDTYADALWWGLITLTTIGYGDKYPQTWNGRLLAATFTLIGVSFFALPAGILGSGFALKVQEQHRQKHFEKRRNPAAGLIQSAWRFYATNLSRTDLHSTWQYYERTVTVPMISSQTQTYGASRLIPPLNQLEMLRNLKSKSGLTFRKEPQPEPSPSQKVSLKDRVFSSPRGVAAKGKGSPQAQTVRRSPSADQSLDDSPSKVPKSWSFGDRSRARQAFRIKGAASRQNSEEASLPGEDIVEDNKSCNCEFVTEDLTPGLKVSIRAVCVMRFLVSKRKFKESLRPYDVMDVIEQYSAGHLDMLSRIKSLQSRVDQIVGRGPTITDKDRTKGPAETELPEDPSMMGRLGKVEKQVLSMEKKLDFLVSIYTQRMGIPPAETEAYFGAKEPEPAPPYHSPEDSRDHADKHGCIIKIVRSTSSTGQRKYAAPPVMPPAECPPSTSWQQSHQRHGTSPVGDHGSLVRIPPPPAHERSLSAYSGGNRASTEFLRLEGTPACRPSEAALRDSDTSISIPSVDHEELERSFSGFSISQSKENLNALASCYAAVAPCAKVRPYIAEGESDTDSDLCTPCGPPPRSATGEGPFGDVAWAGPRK
# KCNQ2 pot: potentiators of rat KCNQ2 potassium channel; AID 2239, 2010; 310,000 tested, 0.54% active; B-score at 10 µM; CHO-K1 KCNQ2, FluxOR thallium flux fluorescence; stronger effect = higher value; Potassium voltage-gated channel subfamily KQT member 2 (Rattus norvegicus), O88943;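 active = fluorescence ratio B-score at least 3 SD of library B-scores, with initial fluorescence B-score within 3 of them, cut at about 5.3 in these data; same plate scores as AID 2156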;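 note: B-score of peak minus minimum over baseline fluorescence ratio after K+ and Tl+ stimulus; positive B-score means potentiation of KCNQ2 with more thallium influx and brighter signal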
# An asterisk follows results filed as active; i = inactive; · = not tested or not shown.
SMILES,KCNQ2 inh,KCNQ2 pot
Cn1cc(-c2ccno2)c(C(=O)O)n1,i,0.12
CCn1nc(C(=O)OC(C(=O)c2c[nH]c3ccccc23)c2ccccc2)c2ccccc2c1=O (stereo not drawn),-8*,-8
O=C(c1ccco1)N1CCN(C(=O)c2ccc(-c3cccc(C(F)(F)F)c3)o2)CC1,i,0.1
Cn1c(SCC(=O)N2c3ccccc3CCc3ccccc32)nnc1-c1ccc(O)cc1,-5.8*,-5.8
O=C(Nc1ccc2[nH]c(=S)sc2c1)c1ccccc1,i,16*
Cc1noc(C)c1CSCC(=O)Nc1nc(-c2ccc(F)c(F)c2)cs1,i,·
Fc1cccc(NCCc2c[nH]c3ccccc23)n1,i,1.1
CN(CCc1cnn(C)c1)Cc1nc(CC2CC2)no1,i,0.55
CC(C)(C)n1nnnc1C(c1ccncc1)N1CCCCCC1 (stereo not drawn),i,·
CC(C)(C)n1nnnc1C(c1cccc(C#N)c1)N1CCC(Cc2ccccc2)CC1 (stereo not drawn),i,0.94
Cc1cc2c(cc1S(=O)(=O)NCc1ccc(N(C)C)cc1)OCC(=O)N2,i,·
Cc1sc(NC(=O)COc2ccccc2)c(C#N)c1-c1ccccc1,i,·
CCCCC(CC)CNC(=O)c1ccc2c(c1)OCO2 (stereo not drawn),-7*,-7
Cc1cc(C(=O)N(C)C2CCCCC2)no1,i,0.87
O=C(NCc1ccccc1Cl)c1ccccc1CCc1ccccc1,-5.6*,-5.6
O=C1c2ccccc2C(=O)C12OC(c1ccccc1)C1(C(=O)c3ccccc3C1=O)C2c1cccc([N+](=O)[O-])c1 (stereo not drawn),i,·
COc1ccc(/C=C2\SC(=S)N(CC(=O)OCC(=O)Nc3ccc(C)cc3Cl)C2=O)cc1,i,·
Cn1c(N)c(C(=O)c2cc(-c3ccccn3)nc3ccccc23)c(=O)[nH]c1=O,i,·
Cc1ccc2c(C)nc(SC(C(=O)c3ccccc3)c3ccccc3)nc2c1 (stereo not drawn),-6*,-6
Cc1ccc(C(=O)NC(=S)Nc2ccccc2N2CCOCC2)cc1C,-6.1*,-6.1
CCCCn1c(SCc2nc3ccccc3s2)nc2ccccc2c1=O,-7.8*,-7.8
CC(C)N1CCN(Cc2cc3ccccc3[nH]2)CC1CCO (stereo not drawn),i,0.06
Cc1ccc(C)c(S(=O)(=O)N2CCN(C(=O)c3ccnn3C)CC2)c1,i,·
Cc1ccc(C)c(NC(=O)c2ccccc2C(=O)c2ccccc2)c1,-6*,-6
CCc1nnc(NC(=O)CC23CC4CC(CC(Br)(C4)C2)C3)s1,i,·
SMILES,KCNQ2 inh,KCNQ2 pot
Cc1noc(C)c1S(=O)(=O)N(CC(=O)NC1CCC(C)CC1)c1ccc(C(C)C)cc1 (stereo not drawn),-7.1*,-7.1
CC(=O)Nc1ccc(/C=C/c2nc(-c3ccccc3O)n[nH]2)cc1,i,1.3
Cn1c(=O)c2c(SCC(=O)N3CCOCC3)nc(C3CCCCC3)nc2n(C)c1=O,i,3.8
CCOC(=O)Cn1c(=N)n(Cc2ccccc2)c2ccccc21,i,1.5
O=[N+]([O-])c1c(Nc2ccccc2O)ccc2nonc12,i,1.3
Cn1c(CSc2ncccn2)nnc1SCC(=O)N1CCCC1,-6.3*,-6.3
O=C(c1ccccc1)N1CCc2ccccc21,i,·
COc1ccc(-c2nn(-c3ccccc3)cc2C(=O)NC(=S)NNC(=O)c2ccncc2)cc1,i,·
Cc1ccc(-c2cc(C(F)F)n3ncc(C(=O)N4CCc5ccccc5C4)c3n2)cc1,i,·
O=C(CSc1ccsc1[N+](=O)[O-])N1CCN(c2ccc(Cl)cc2)CC1,i,1.1
Cc1ccc(NS(=O)(=O)c2ccc(-c3cnc(C4CC4)o3)cc2)cc1,i,·
COc1ccc(OC)c(NC(=O)Nc2ccc(O)c3ccccc23)c1,i,·
CCN(CC(=O)Nc1c(F)cccc1F)C(=O)c1ccc(N2C(=O)c3ccccc3C2=O)cc1,i,·
CCCCc1ncc(CN2CCC(CC3CCCCO3)(C(=O)OCC)CC2)[nH]1 (stereo not drawn),i,0.83
Cc1ccc(S(=O)(=O)c2c(C)nn(C(C)(C)C)c2OC(=O)CC(C)C)cc1,-7.6*,-7.6
N#CCCn1cc(C(=O)N2CCOCC2)c(-c2ccc3c(c2)OCCO3)n1,i,·
CCN(CC)c1ccc2cc(S(=O)(=O)c3ccc(Cl)cc3)c(=O)oc2c1,-6.2*,-6.2
COc1ccc(-c2csc(NCc3ccco3)n2)cc1C,i,·
CCn1nc(C(=O)OCC(=O)c2ccc(F)cc2)c2ccccc2c1=O,i,1.1
CN(CC(=O)Nc1ccccc1-c1ccccc1)Cc1ccccc1Cl,-6.3*,-6.3
CC(=O)c1cnc2c(-c3ccc(Cl)cc3)c(C)nn2c1C,-5.8*,-5.8
O=C(CN(C1CCCCC1)C1CCCCC1)N1CCc2ccccc2C1,-8*,-8
CN(CC1CCCN(CCc2cccc(C(F)(F)F)c2)C1)C(=O)c1cc2ccccc2o1 (stereo not drawn),-7*,-7
O=C(CNC1CCCCC1)Nc1ccc(Cl)cc1,i,1.8
O=C(Nc1ccccc1C(=O)N1CCCCC1)c1cccs1,i,0.94
SMILES,KCNQ2 inh,KCNQ2 pot
CC(OC(=O)c1cccc(S(=O)(=O)N2CCCC2)c1)C(=O)NC1CCCCC1C (stereo not drawn),i,0.98
Cc1cc(NC(=O)c2cn(C3CCCCC3)c(=O)c3c2c2ccccc2n3C)no1,-5.8*,-5.8
Cc1cc(C(=O)CSc2ccc(F)cc2)cc(C)c1OC(=S)N(C)C,-6*,-6
Cc1csc(-c2cnn(-c3ccccc3)c2NC(=O)c2ccc(C(F)(F)F)cc2)n1,-5.9*,-5.9
CCc1ccc(C(C)NC(=O)C2(C)CC2(Br)Br)cc1 (stereo not drawn),i,0.22
CC(C)(C)NC(=S)NC(=O)C12CCC3CC(CC(C3)C1)C2,-5.7*,-5.7
CN1/C(=C\C(=O)COC(=O)c2ccc(O)cc2)C(C)(C)c2ccccc21,-6.2*,-6.2
CC(C)[C@H](NC(=O)[C@@H]1Cc2ccccc2CN1)C(=O)Nc1ccc2c(c1)OCO2,i,0.02
CCCCn1nc(C(=O)Oc2ccc3c(C)cc(=O)oc3c2)c2ccccc2c1=O,i,·
COc1cc(CN2CCN(CC3CC3)CC2CCO)cc(OC)c1 (stereo not drawn),i,0.44
COc1cccc(/C(C)=N/NS(=O)(=O)c2ccc(Cl)cc2)c1,i,1
Cc1ccc2cc3cc(C(=O)NCCCN4CCCC4=O)oc3nc2c1,i,·
N/C(=N\OC(=O)c1cccc2ccccc12)c1ccncc1,i,·
COc1ccc(-c2cc(C(=O)N3CCN(c4ccccc4F)CC3)c3ccccc3n2)c(OC)c1,-8*,-8
O=C(OC(C(=O)Nc1ccc(Cl)cc1C(F)(F)F)c1ccccc1)C1=COCCO1 (stereo not drawn),i,·
Cc1cc(C)c(NC(=O)CCCC(=O)O)c(Cl)c1,i,·
Cc1ccc(C)c(OCc2cc(C(=O)N3CC[C@@H]4CCCC[C@H]4C3)no2)c1,-6.5*,-6.5
CCOc1ccc(C(C)NC(=S)NCc2ccc(F)cc2)cc1 (stereo not drawn),i,2.9
COc1ccccc1-c1nc(C(=O)NCC2CCCO2)cc2c1[nH]c1ccccc12 (stereo not drawn),i,·
CN(C)c1ccc(-c2c(-c3ccc4c(c3)OCO4)noc2-c2ccsc2)cn1,-5.9*,-5.9
CC(=O)Nc1cccc(NC(=O)CSc2nc(=O)n3cccc(C)c3n2)c1,i,·
O=C(Cc1c(Cl)cccc1Cl)Nc1ccc(S(=O)(=O)Nc2ncccn2)cc1,i,0.02
Cc1ccc(NC(=S)N2CCN(S(=O)(=O)c3c(F)cccc3F)CC2)cc1C,i,0.85

# Source: PubChem BioAssay (Johns Hopkins Ion Channel Center)
